In the library only some 0.9% were active in any assay of this set; here they are far more common.
TAR Tat displ: HIV-1 TAR-Tat binding disruption | HIV-1 TAR RNA, Tat peptide displacement FRET; stronger effect = higher value | z-score (concentration not given with the values) | 100,000 tested, 0.6% active | AID 1259389; active = z-score of 3 or more in at least 2 runs
CDC25B-CDK2 inh: human CDC25B-CDK2/CyclinA binding inhibition; P30305+P24941; HTRF CDC25B-CDK2/CyclinA binding, anti-His/anti-Flag; stronger effect = higher value; z-score (concentration not given with the values); 94,000 tested, 0.72% active; AID 1259370; in the data active = z-score above about 3.2
Active calls of the source: *; ! = not active in a repeat.

How did CCn1c2ccccc2c2cc(CN3CCN(Cc4ccc(SC)cc4)CC3)ccc21 do in these assays?
CDC25B-CDK2 inh: 11*

Results for O=C(CSc1nc2c(c(=O)[nH]1)CCCC2)Nc1ccccc1F ?
TAR Tat displ: 15*; CDC25B-CDK2 inh: -1.6

How did CC(C)NCC(O)COc1ccc(COCCOC(C)C)cc1 (stereo not given) do in these assays?
TAR Tat displ: -0.4; CDC25B-CDK2 inh: 5.2*

Results for O=C(O)c1ccc(Nc2cc(N3CCOCC3)c3noc4c3c2C(=O)c2ccccc2-4)cc1 ?
TAR Tat displ: 32*; CDC25B-CDK2 inh: 11*

Results for COc1ccc(-n2c(C)nnc2SCc2nc(-c3ccccc3OC)no2)cc1 ?
TAR Tat displ: 2.4; CDC25B-CDK2 inh: -2.2

Results for CC1=NS(=O)(=O)c2cc(S(=O)(=O)CC(=O)Nc3ccc(F)cc3F)ccc2N1 ?
TAR Tat displ: 1.3

Results for COc1ccc(N2CSC3=C(C#N)C(c4ccc(Cl)cc4)CC(=O)N3C2)cc1OC (stereo not given) ?
TAR Tat displ: 2.4; CDC25B-CDK2 inh: 1.5

Results for Cc1nc(-c2ccccc2)sc1C(=O)Nc1sc2c(c1C#N)CCC2 ?
TAR Tat displ: 17*; CDC25B-CDK2 inh: 8.5

How did CSc1ccc(CCNC(=O)Nc2ccc3snnc3c2)cc1 do in these assays?
TAR Tat displ: 2.1; CDC25B-CDK2 inh: 0.6

Results for COc1ccc(Br)cc1CNc1cc(C)cc(C)c1 ?
TAR Tat displ: 0.4; CDC25B-CDK2 inh: -2.1

What do the screens show for `CC1CCC(NC(=O)C2(C)Cn3c(cc4occc43)C(=O)N2CCN(C)C)CC1` (stereo not given)?
TAR Tat displ: 2.5

Results for CCOC(=O)C1CCN(c2cc(NCCCN(C)C)c3c4c(onc24)-c2ccccc2C3=O)CC1 ?
TAR Tat displ: 1.1; CDC25B-CDK2 inh: -1.8

What do the screens show for `Cc1ccc(-c2noc(C(C)NS(=O)(=O)c3ccc(C)cc3)n2)cc1` (stereo not given)?
TAR Tat displ: 0.26; CDC25B-CDK2 inh: -0.81

How did COc1ccccc1C(=O)CC1(O)C(=O)Nc2ccc(F)cc21 (stereo not given) do in these assays?
TAR Tat displ: 0.54

What do the screens show for `C=CCN1/C(=C/c2cccc[n+]2C)Sc2ccccc21`?
TAR Tat displ: 6.7*; CDC25B-CDK2 inh: 0.99

Results for O=C1C2C3c4ccccc4C(CO)(c4ccccc43)C2C(=O)N1c1ccc(F)cc1 (stereo not given) ?
TAR Tat displ: 2.4; CDC25B-CDK2 inh: -0.26

What do the screens show for `COc1cccc2c1NC(c1cccc3ccccc13)C1CC=CC21` (stereo not given)?
TAR Tat displ: 6.4*; CDC25B-CDK2 inh: -0.13

How did CCc1nnc(NC(=O)Cn2c(=O)sc3ccccc32)s1 do in these assays?
CDC25B-CDK2 inh: -0.08

How did Cc1cc(C)cc(NC(=O)CCc2c(C)nn(-c3ccc(N4CCCC4)nn3)c2C)c1 do in these assays?
TAR Tat displ: 0.67

Results for CCS(=O)(=O)N1CCCc2ccc(NS(=O)(=O)c3cc(OC)ccc3OC)cc21 ?
TAR Tat displ: -0.11

What do the screens show for `c1ccc(CNc2cc(-c3ccccc3)nc3nncn23)cc1`?
TAR Tat displ: -0.07; CDC25B-CDK2 inh: 4.6*

Results for COc1ccc(-c2cc(=O)oc3cc4occ(-c5cccc(OC)c5)c4cc23)cc1 ?
CDC25B-CDK2 inh: -1.8

What do the screens show for `CCc1nn(C(C)C(=O)NCCCN2CCOCC2)c(=O)c2cc3occc3n12` (stereo not given)?
TAR Tat displ: 1.4; CDC25B-CDK2 inh: -0.59

How did CSc1nc2c(c(=O)[nH]1)C(c1cccc(O)c1)CC(=O)N2 (stereo not given) do in these assays?
TAR Tat displ: 2.8; CDC25B-CDK2 inh: -2.4

How did C=CCNC(=O)c1ccc2snnc2c1 do in these assays?
TAR Tat displ: 0.7; CDC25B-CDK2 inh: -0.87

How did O=S1(=O)C[C@H](NCc2ccccc2)[C@@H](S(=O)(=O)c2ccccc2)C1 do in these assays?
TAR Tat displ: -1.2; CDC25B-CDK2 inh: -1.4

How did CCn1cc(C(=O)N2CCc3ccccc3C2)c(=O)c2cc(S(=O)(=O)N3CCC(C)CC3)ccc21 do in these assays?
TAR Tat displ: 0.58; CDC25B-CDK2 inh: 15*

What do the screens show for `O=C(O)CN(CC(=O)O)S(=O)(=O)c1ccccc1`?
TAR Tat displ: 17*

Results for Cc1c(C(=O)Nc2ccc(Cl)cc2)oc2ccc3c(c12)C(=O)CC(C)(C)O3 ?
TAR Tat displ: 2.7

How did O=C(C1=Cc2cc(Br)ccc2OC=C1)N1CCOCC1 do in these assays?
TAR Tat displ: 0.08; CDC25B-CDK2 inh: -1.4

Results for CCc1ccc(C2Nc3ccc(C(=O)O)cc3C3C=CCC32)cc1 (stereo not given) ?
CDC25B-CDK2 inh: 0.26

What do the screens show for `CCCOC(=O)c1cc(O)c(O)c(O)c1`?
TAR Tat displ: 26*

How did CCCc1cc(=O)n2[nH]c(-c3ccco3)nc2n1 do in these assays?
TAR Tat displ: 1.3

What do the screens show for `Fc1ccccc1-n1ncc2c1ncn1nc(-c3ccccc3)nc21`?
TAR Tat displ: 1.9; CDC25B-CDK2 inh: -1.7

Results for O=C1C=C(NCCc2ccccc2)CC(c2ccco2)C1 (stereo not given) ?
TAR Tat displ: 24*; CDC25B-CDK2 inh: -0.39

What do the screens show for `Cc1ccc(OCC(=O)OCc2cc(=O)n3nc(C)sc3n2)cc1`?
TAR Tat displ: -0.53

What do the screens show for `Cc1nc(-c2ccccc2)sc1C(=O)Nc1sc(C)c(C)c1C#N`?
TAR Tat displ: -4.2; CDC25B-CDK2 inh: -1.2

Results for NC(N)=NS(=O)(=O)c1ccc(N/C=C\C(=O)c2ccc(F)cc2)cc1 ?
CDC25B-CDK2 inh: -1.6

How did COc1ccc(NS(=O)(=O)c2ccc3c4c(cccc24)C(=O)N3)cc1 do in these assays?
TAR Tat displ: 2.2; CDC25B-CDK2 inh: -0.99

What do the screens show for `COc1ccc(S(=O)(=O)c2c(C(=O)c3ccc(C)cc3)cnc3cc4c(cc23)OCCO4)cc1`?
TAR Tat displ: 0.27; CDC25B-CDK2 inh: 6.7*

What do the screens show for `COc1ccc(Br)cc1C1CC(=O)N2CN(C3CCCCC3)CSC2=C1C#N` (stereo not given)?
TAR Tat displ: -0.3; CDC25B-CDK2 inh: -0.77

Results for O=C(Nc1ccc2c(c1)OCCO2)C1CCN(S(=O)(=O)c2ccc(Br)cc2)CC1 ?
TAR Tat displ: 1.6; CDC25B-CDK2 inh: 4.6*

What do the screens show for `CCOc1ccc(N2CSC3=C(C#N)C(c4cccs4)CC(=O)N3C2)cc1` (stereo not given)?
TAR Tat displ: -1.7; CDC25B-CDK2 inh: 4*

Results for COc1cccc(C2CC(=O)N3CN(C)CSC3=C2C#N)c1OC (stereo not given) ?
TAR Tat displ: -0.83; CDC25B-CDK2 inh: 4.3*

What do the screens show for `Cn1cnc2cc(NCc3ccco3)ccc21`?
TAR Tat displ: 0.29; CDC25B-CDK2 inh: 17*

How did C=CC1=C(C(=O)O)N2C(=O)[C@@H](NC(=O)C(=NO)c3csc(N)n3)[C@H]2SC1 do in these assays?
TAR Tat displ: 33*

Results for Cn1c(C(=O)Nc2ccc(S(N)(=O)=O)cc2)cc2c(=O)n3ccccc3nc21 ?
TAR Tat displ: 27*

How did CC(C)C[C@@H](C=O)NC(=O)[C@H](CC(C)C)NC(=O)[C@H](CC(C)C)NC(=O)OCc1ccccc1 do in these assays?
TAR Tat displ: 3.9*!

How did Cc1ccc(CNC(=O)Cn2ncn3c(c(-n4cccc4)c4c5c(sc43)CCCC5)c2=O)cc1 do in these assays?
TAR Tat displ: 12*; CDC25B-CDK2 inh: 0.9

What do the screens show for `Cc1cc2nc(-c3cc4cc(Cl)cc(Cl)c4oc3=O)[nH]c2cc1C`?
CDC25B-CDK2 inh: 0.48

What do the screens show for `O=C1CC(=O)Nc2cc(S(=O)(=O)Nc3ccc(F)cc3)ccc2N1`?
TAR Tat displ: 0.64; CDC25B-CDK2 inh: -0.68
